Measured values: PubChem BioAssay (Tox21)
A number with no mark means an inactive call. Active and inactive are the calls of the source. Calls follow the shape of the dose curve; as a rule, active = well fitted curve in the direction sought with a large enough effect in the repeat runs; inconclusive = weak or mixed curves; inactive = flat fitted curve, though single readings scatter.

Assay: qHTS assay to test for compound auto fluorescence at 590 nm (red) in HepG2 cell free culture (AID 720684)
Conditions: cell-free medium autofluorescence, red 540/590 nm; series mostly up to 91.3 µM
Excerpt: U.S. Tox21 Program National Center for Advancing Translational Sciences [NCATS] NIH Chemical Genomics Center [NCGC] U.S. Environmental Protection Agency [EPA] National Institutes of Environmental Health Sciences [NIEHS] National Toxicology Program [NTP] U.S. Food and Drug Administration [FDA] Tox21 Assay Overview: Compound auto fluorescence often interferes with screening of the compound library against various biological targets and signaling pathways. Some of these compounds may have fluorophoric properties. Such properties may interfere with the assay outputs resulting in false positives and/or negatives. To decrease such complications and ensure the compound activities are relevant in terms of biological response, the Tox21 10K compound library was screened for auto fluorescence. From the fluorophores used as reporter signals in our screening assays, the auto fluorescence equivalencies of compounds against three fluorophores have been evaluated: Triamterene, Fluorescein and Rose Bengal sodium for blue, green and red fluorescence, respectively. The fluorescence intensities were measured using Excitation/Emission wavelengths at 405/460nm, 485/535nm and 540/590nm for blue, green and red labels, respectively. This assay includes the red fluorescence data.
Tox21 Assay Protocol Summary: 5 uL of culture medium (MEM containing 10% FBS) per well was dispensed into black wall/clear bottom 1536-well plates using a Multidrop Combi Dispenser (ThermoFisher Scientific, Waltham, MA). After 23 nL compound or DMSO vehicle was transferred into assay plate by a pintool work station (Kalypsys, San Diego, CA), fluorescence intensities in the assay plates were measured by an Envision (PerkinElmer, Shelton, CT) plate reader using three labels for measuring blue, green and red fluorescence at […] 460, 535 and 590nm respectively.
% is scaled to controls: 0 for no effect and ±100 for the full control effect.

Structure (SMILES)	outcome	fluorescence, % of Rose Bengal
O=[N+]([O-])CCO	inactive	
N[C@@H]1C[C@H]1c1ccccc1	inactive	
CC[C@@H](CO)NC(=O)[C@@H]1C=C2c3cccc4[nH]cc(c34)C[C@H]2N(C)C1	inactive	
CCNc1nc(NCC)nc(SC)n1	inactive	
ClC(Cl)(Cl)Cl	inactive	
OP(O)c1ccccc1	inactive	
CN=CNc1ccc(C)cc1C	inactive	
CCC(=O)OC1(c2ccccc2)CCN(C)CC1	inactive	
C=C1CC[C@@]2(O)[C@H]3Cc4ccc(O)c5c4[C@@]2(CCN3CC2CC2)[C@H]1O5	inactive	
C=C1C[C@@H]2[C@H](CC[C@]3(C)C(=O)CC[C@@H]23)[C@@]2(C)C=CC(=O)C=C12	inactive	
COc1ccc(CN2CCNCC2)c(OC)c1OC		0.0451% [at 18.6 µM]
BrCCc1ccccc1	inactive	
COC(=O)c1ccccc1CS(=O)(=O)NC(=O)Nc1nc(OC)cc(OC)n1	inactive	
CCC(=O)c1ccc(Cl)cc1	inactive	
CCC(C)(C#N)N=NC(C)(C#N)CC (stereo not given)	inactive	
CCN(CC)C1CCCCC1	inactive	
C/C(=N\NC(=O)Nc1cc(F)cc(F)c1)c1ncccc1C(=O)O	inactive	
COC(=O)c1ccc(CBr)cc1	inactive	
Cc1ccc(-c2nc3ccc(C)cn3c2CC(=O)N(C)C)cc1	inactive	
Clc1nc(Cl)nc(Nc2ccccc2Cl)n1	inactive	

Structure (SMILES)	outcome	fluorescence, % of Rose Bengal
O=C(O)C(Cl)Br (stereo not given)	inactive	
C=C(Cl)CSC(=S)N(CC)CC	inactive	
O=c1[nH]oc2c1CCNC2	inactive	
CC(C)(N)Cc1ccc(Cl)cc1	inactive	
CCOC(=O)COc1ccc(Cl)cc1Cl	inactive	
CCC1(c2ccccc2)C(=O)N(COC)C(=O)N(COC)C1=O	inactive	
OCC(Cl)CCl (stereo not given)	inactive	
CCCCCCC1CCOC1=O (stereo not given)	inactive	
CCN[C@@H](C)Cc1ccccc1	inactive	
CCOC1Oc2ccc(OS(C)(=O)=O)cc2C1(C)C (stereo not given)	inactive	
CON(C)C(=O)Nc1ccc(Br)cc1	inactive	
O=C(O)CBr	inactive	
CCCCCCCCSC(=O)Oc1cc(Cl)nnc1-c1ccccc1	inactive	
CN1C(=O)COc2c(C(=O)NC3CN4CCC3CC4)cc(Cl)cc21 (stereo not given)	inactive	
CC(=O)CN(CC(C)=O)N=O	inactive	
Cc1cc(OC(=O)N(C)C)nn1C(=O)N(C)C	inactive	
CC(C)C(C)(N)C#N (stereo not given)	inactive	
ClCOCCl	inactive	
O=C1CCCCC1Cl (stereo not given)	inactive	
C[C@H](CN1CCOCC1)C(C(=O)N1CCCC1)(c1ccccc1)c1ccccc1	inactive	
